PubChem BioAssay (EPA / NIEHS)
Inconclusive results are not listed. Activity calls are given as the source filed them. The calls were made as follows, unless noted: active = hit-call score of the fitted dose curve at least 0.9, where 1 is the maximum; inactive = score below 0.9.

Experiments:
[1] = target: human Retinoid X Receptor beta (RXRb), RXRB (gene 6257) (UniProt P28702); assay: ATG_RXRb_TRANS: Attagene TRANS-FACTORIAL HepG2 Assay for human Retinoid X Receptor beta (RXRb) (AID 2283013; active = hit-call score of the fitted dose curve at least 0.9, where 1 is the maximum)
human Retinoid X Receptor beta (RXRb), RXRB (gene 6257), sequence (P28702 whole entry, looked up, the tested form may be a part): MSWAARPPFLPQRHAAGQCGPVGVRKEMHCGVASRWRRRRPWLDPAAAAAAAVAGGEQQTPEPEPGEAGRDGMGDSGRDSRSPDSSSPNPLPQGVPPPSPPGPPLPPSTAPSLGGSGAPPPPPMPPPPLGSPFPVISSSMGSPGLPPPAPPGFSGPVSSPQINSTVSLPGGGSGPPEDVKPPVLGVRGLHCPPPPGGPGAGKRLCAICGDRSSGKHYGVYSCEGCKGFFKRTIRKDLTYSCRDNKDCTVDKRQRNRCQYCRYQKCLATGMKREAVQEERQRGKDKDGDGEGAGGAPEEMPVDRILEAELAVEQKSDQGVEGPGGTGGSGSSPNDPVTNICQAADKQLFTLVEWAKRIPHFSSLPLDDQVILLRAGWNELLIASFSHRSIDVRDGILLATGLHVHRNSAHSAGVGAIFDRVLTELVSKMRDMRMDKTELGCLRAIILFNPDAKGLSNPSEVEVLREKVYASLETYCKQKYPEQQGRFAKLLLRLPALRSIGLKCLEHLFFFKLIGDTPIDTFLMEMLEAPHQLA
How it was run: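 HepG2 cells transiently transfected with multiplexed reporter units driven by GAL4-UAS and exogenous chimeric NR-Gal4 proteins; treated 24 h. Reporter mRNA measured by RT-PCR, 6-FAM labelling and capillary electrophoresis; gain-of-signal fitted versus DMSO baseline.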

[2] = target: human Thyroid Receptor alpha (THRa1), THRA (gene 7067) (UniProt P10827); assay: ATG_THRa1_TRANS: Attagene TRANS-FACTORIAL HepG2 Assay for human Thyroid Receptor alpha (THRa1) (AID 2283014; active = hit-call score of the fitted dose curve at least 0.9, where 1 is the maximum)
human Thyroid Receptor alpha (THRa1), THRA (gene 7067), sequence (P10827 whole entry, looked up, the tested form may be a part): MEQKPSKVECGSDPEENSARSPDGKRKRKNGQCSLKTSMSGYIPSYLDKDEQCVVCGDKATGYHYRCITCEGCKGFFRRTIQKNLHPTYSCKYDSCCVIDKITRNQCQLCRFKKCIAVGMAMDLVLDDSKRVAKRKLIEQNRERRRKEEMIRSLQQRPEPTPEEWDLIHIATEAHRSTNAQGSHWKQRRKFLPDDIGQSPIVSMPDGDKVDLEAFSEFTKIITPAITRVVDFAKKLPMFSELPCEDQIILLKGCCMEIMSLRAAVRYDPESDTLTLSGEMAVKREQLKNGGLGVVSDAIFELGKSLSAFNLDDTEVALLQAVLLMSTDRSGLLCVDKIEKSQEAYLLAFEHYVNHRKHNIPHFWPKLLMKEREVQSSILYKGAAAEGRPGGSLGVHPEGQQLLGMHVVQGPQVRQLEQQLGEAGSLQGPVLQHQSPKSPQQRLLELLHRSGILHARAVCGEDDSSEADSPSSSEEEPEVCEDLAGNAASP
How it was run: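 First, HepG2 cells receive multiple GAL4-UAS reporter units and the chimeric receptor. They are then dosed for 24 h, after which RNA is reverse-transcribed, amplified, labelled, HpaI-cut and sized by capillary electrophoresis; gain relative to DMSO is scored.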

[3] = read-out: E-selectin (Homo sapiens) (UniProt P16581); assay: BSK_3C_Eselectin: BioMAP Diversity Plus: 3C Assay for Eselectin Biomarker Activity (AID 2283015); conditions: primary human endothelial cells (HUVEC); actives raise or lower the signal
How it was run: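 Human vascular endothelium from umbilical vein is exposed to test chemicals for 24 h. E-selectin levels are read by ELISA and compared with DMSO controls.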

[4] = read-out: Interleukin-1 alpha (IL1a), IL1A (gene 3552); assay: BSK_BE3C_IL1a: BioMAP Diversity Plus: BE3C Assay for Interleukin-1 alpha (IL1a) Biomarker Activity (AID 2283016); conditions: primary human bronchial epithelial cells; actives raise or lower the signal
How it was run: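 Human primary bronchial epithelial cells (BE3C system) were dosed with compound and IL-1a measured by ELISA 24 h later. Activity was fitted bidirectionally against DMSO baseline; cytotoxicity was tracked in parallel cultures by SRB total-protein staining.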

[5] = read-out: Monocyte Chemoattractant Protein-1 (MCP1), CCL2 (gene 6347); assay: BSK_3C_MCP1: BioMAP Diversity Plus: 3C Assay for Monocyte Chemoattractant Protein-1 (MCP1) Biomarker Activity (AID 2283017); conditions: primary human endothelial cells (HUVEC); actives raise or lower the signal
How it was run: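 Endothelial cells from human umbilical vein are dosed with chemical, cultured 24 h, then assayed for MCP-1 by ELISA; both increases and decreases are modelled against DMSO controls.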

[6] = read-out: Monocyte Chemoattractant Protein-1 (MCP1), CCL2 (gene 6347); assay: BSK_4H_MCP1: BioMAP Diversity Plus: 4H Assay for Monocyte Chemoattractant Protein-1 (MCP1) Biomarker Activity (AID 2283018); conditions: primary human endothelial cells (HUVEC); actives raise or lower the signal
How it was run: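 Human umbilical vein endothelial cells (4H system) dosed with chemical; MCP-1 measured by ELISA 24 h after dosing. Bidirectional curve fitting against DMSO negative control as baseline; parallel SRB total-protein staining tracks overt cytotoxicity.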

[7] = read-out: Human Leukocyte Antigen - DR isotype (HLADR), HLA-DRA (gene 3122); assay: BSK_3C_HLADR: BioMAP Diversity Plus: 3C Assay for Human Leukocyte Antigen - DR isotype (HLADR) Biomarker Activity (AID 2283019); conditions: primary human endothelial cells (HUVEC); actives raise or lower the signal
How it was run: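 Endothelial cells from human umbilical vein are treated with test chemical; after 24 h, HLA-DR levels are measured by ELISA. Data are fitted in both directions using DMSO as the baseline.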

[8] = read-out: Interleukin-8 (IL8), CXCL8 (gene 3576); assay: BSK_3C_IL8: BioMAP Diversity Plus: 3C Assay for Interleukin-8 (IL8) Biomarker Activity (AID 2283020); conditions: primary human endothelial cells (HUVEC); actives raise or lower the signal
How it was run: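 Primary human umbilical vein endothelial cells (3C system) were exposed to test chemical for 24 h, then IL-8 was quantified by ELISA. Responses were fitted bidirectionally against DMSO vehicle as baseline.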

[9] = read-out: Monokine induced gamma interferon (MIG), CXCL9 (gene 4283); assay: BSK_3C_MIG: BioMAP Diversity Plus: 3C Assay for Monokine induced gamma interferon (MIG) Biomarker Activity (AID 2283021); conditions: primary human endothelial cells (HUVEC); actives raise or lower the signal;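 as to AC50: MIG protein level measured by immunoassay in the treated endothelial cultures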
How it was run: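 Primary human umbilical vein endothelial cells in the 3C system were exposed to chemical for 24 h, after which MIG was quantified by ELISA. Activity was fitted bidirectionally against DMSO as negative control and baseline.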

[10] = target: human Vitamin D Receptor (VDR), VDR (gene 7421) (UniProt P11473); assay: ATG_VDR_TRANS: Attagene TRANS-FACTORIAL HepG2 Assay for human Vitamin D Receptor (VDR) (AID 2283022; active = hit-call score of the fitted dose curve at least 0.9, where 1 is the maximum)
human Vitamin D Receptor (VDR), VDR (gene 7421), sequence (P11473 whole entry, looked up, the tested form may be a part): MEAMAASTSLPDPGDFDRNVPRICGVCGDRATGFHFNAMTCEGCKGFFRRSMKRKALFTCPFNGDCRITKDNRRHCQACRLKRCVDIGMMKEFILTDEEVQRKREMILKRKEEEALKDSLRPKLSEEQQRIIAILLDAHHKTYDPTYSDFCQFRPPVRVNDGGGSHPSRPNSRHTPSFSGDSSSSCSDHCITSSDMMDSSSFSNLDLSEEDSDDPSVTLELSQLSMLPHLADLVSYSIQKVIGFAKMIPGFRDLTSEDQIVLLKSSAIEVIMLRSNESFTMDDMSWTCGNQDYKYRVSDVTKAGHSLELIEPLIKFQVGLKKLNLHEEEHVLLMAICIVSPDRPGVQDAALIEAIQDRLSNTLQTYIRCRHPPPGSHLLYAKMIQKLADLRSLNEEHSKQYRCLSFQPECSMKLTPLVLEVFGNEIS
How it was run: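 Fluorescence of labelled reporter cDNA fragments, resolved by capillary electrophoresis, gives mRNA induction after 24 h treatment of HepG2 cells carrying transfected Gal4-fusion reporter units. Activity is fitted in the positive direction with DMSO as baseline.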

[11] = BSK_3C_SRB: Viability Assessment in the BioMAP Diversity Plus: 3C Assay (AID 2283023); conditions: primary human endothelial cells (HUVEC);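 also: cells read 24 h after compound dosing; fitted both ways against DMSO so a hit may be signal rise or drop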
How it was run: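 Cells were dosed with chemical, cultured 24 h, fixed with 10% TCA, stained with 0.1% SRB and read at 560 nm. Human umbilical vein endothelium was used; DMSO served as negative control and baseline.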

[12] = read-out: Matrix Metallopeptidase 1 (MMP1), MMP1 (gene 4312); assay: BSK_BE3C_MMP1: BioMAP Diversity Plus: BE3C Assay for Matrix Metallopeptidase 1 (MMP1) Biomarker Activity (AID 2283024); conditions: primary human bronchial epithelial cells; actives raise or lower the signal
How it was run: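 Primary human bronchial epithelial cells were dosed with test chemicals, and MMP1 levels were measured by ELISA 24 h later. Data were fitted bidirectionally against DMSO as the negative control and activity baseline.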

[13] = BSK_3C_Vis: BioMAP Diversity Plus: 3C Assay for Morphology Visualization (AID 2283025); conditions: primary human endothelial cells (HUVEC);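 also: fitted both ways so gain or loss versus DMSO counts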
How it was run: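 Human umbilical vein endothelial cells in the 3C system were imaged by light microscopy 24 h after chemical dosing to record cell morphology. Activity was fitted bidirectionally against DMSO as negative control and baseline; the endpoint serves as a background control.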

[14] = BSK_4H_SRB: Viability Assessment in the BioMAP Diversity Plus: 4H Assay (AID 2283027); conditions: primary human endothelial cells (HUVEC);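 also: cells exposed to compound for 24 h before staining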;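 as to AC50: curves fitted both ways versus DMSO so AC50 may be loss or gain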
How it was run: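 Human umbilical vein endothelial cells were dosed with chemical and, after 24 h, fixed with 10% TCA, stained with 0.1% sulforhodamine B, and read at 560 nm to give total protein as a cytotoxicity measure. Bidirectional fitting relative to DMSO control.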

[15] = BSK_BE3C_SRB: Viability Assessment in the BioMAP Diversity Plus: BE3C Assay (AID 2283028); conditions: primary human bronchial epithelial cells
How it was run: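 Overt cytotoxicity was assessed as total protein in confluent human primary bronchial epithelial cultures 24 h after chemical addition, using 0.1% sulforhodamine B staining read at 560 nm.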

[16] = read-out: Thrombomodulin, THBD (gene 7056); assay: BSK_3C_Thrombomodulin: BioMAP Diversity Plus: 3C Assay for Thrombomodulin Biomarker Activity (AID 2283029); conditions: primary human endothelial cells (HUVEC); actives raise or lower the signal
How it was run: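 Primary human umbilical vein endothelial cells (3C system) were exposed to chemical for 24 h, then thrombomodulin levels were measured by ELISA. Activity was fitted bidirectionally against the DMSO negative control as baseline.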

[17] = read-out: Urokinase-type plasminogen activator receptor (uPAR), PLAUR (gene 5329); assay: BSK_4H_uPAR: BioMAP Diversity Plus: 4H Assay for Urokinase-type plasminogen activator receptor (uPAR) Biomarker Activity (AID 2283030); conditions: primary human endothelial cells (HUVEC); actives raise or lower the signal
How it was run: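 Chemicals are dosed onto human vascular endothelial primary cells (umbilical vein). After 24 h, uPAR is read by ELISA. Gain or loss of signal is fitted relative to DMSO.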

[18] = target: Retinoic acid receptor RXR-alpha (Homo sapiens) (UniProt P19793); assay: ATG_RXRa_TRANS: Attagene TRANS-FACTORIAL HepG2 Assay for human Retinoid X Receptor alpha (RXRa) (AID 2283012; active = hit-call score of the fitted dose curve at least 0.9, where 1 is the maximum)
Retinoic acid receptor RXR-alpha (Homo sapiens), sequence (P19793 whole entry, looked up, the tested form may be a part): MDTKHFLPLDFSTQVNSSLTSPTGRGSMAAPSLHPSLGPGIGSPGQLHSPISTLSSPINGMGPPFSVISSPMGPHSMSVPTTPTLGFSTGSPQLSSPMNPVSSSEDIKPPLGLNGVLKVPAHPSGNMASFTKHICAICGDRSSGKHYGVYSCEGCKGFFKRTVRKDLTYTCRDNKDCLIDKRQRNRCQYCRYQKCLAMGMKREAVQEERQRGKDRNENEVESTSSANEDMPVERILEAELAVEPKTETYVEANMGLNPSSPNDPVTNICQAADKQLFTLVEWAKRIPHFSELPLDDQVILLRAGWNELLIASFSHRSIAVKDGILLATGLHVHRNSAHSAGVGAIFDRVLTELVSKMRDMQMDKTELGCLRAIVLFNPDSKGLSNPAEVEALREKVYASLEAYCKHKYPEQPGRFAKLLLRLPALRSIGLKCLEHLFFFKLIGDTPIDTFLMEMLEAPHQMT
How it was run: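 HepG2 cells transiently transfected with multiplexed GAL4-UAS reporter units and chimeric NR-GAL4 fusions, dosed 24 h. Reporter mRNA measured by RT-PCR, FAM labelling, HpaI digestion and capillary electrophoresis; gain-of-signal fitted relative to DMSO baseline.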

[19] = read-out: Pselectin, SELP (gene 6403); assay: BSK_4H_Pselectin: BioMAP Diversity Plus: 4H Assay for Pselectin Biomarker Activity (AID 2283026); conditions: primary human endothelial cells (HUVEC); actives raise or lower the signal
How it was run: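 Primary human umbilical vein endothelial cells were exposed to test chemical for 24 h, then cell-surface P-selectin was quantified by ELISA. Activity was fitted bidirectionally against DMSO as negative control and baseline.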

Measured: AC50

E-selectin (Homo sapiens), sequence (P16581 whole entry, looked up): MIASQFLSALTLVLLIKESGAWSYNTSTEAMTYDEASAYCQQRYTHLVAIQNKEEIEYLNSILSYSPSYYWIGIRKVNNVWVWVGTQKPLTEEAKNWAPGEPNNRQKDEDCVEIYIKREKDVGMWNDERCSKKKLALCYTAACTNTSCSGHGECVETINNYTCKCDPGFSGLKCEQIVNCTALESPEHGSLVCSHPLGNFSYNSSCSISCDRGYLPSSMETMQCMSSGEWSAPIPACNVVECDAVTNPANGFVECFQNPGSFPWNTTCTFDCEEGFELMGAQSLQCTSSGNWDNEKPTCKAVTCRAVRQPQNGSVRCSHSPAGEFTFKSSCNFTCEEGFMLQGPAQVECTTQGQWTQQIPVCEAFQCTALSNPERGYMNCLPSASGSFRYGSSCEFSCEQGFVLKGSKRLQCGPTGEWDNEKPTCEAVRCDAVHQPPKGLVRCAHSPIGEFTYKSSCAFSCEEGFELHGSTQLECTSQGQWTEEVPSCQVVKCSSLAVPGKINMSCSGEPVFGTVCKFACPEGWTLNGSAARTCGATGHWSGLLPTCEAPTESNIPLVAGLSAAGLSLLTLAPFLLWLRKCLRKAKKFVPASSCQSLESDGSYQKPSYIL

Clc1ccc(C(c2ccc(Cl)cc2)C(Cl)Cl)cc1
active: [1] 33.4 µM | [3] 29.7 µM | [5] 13.9 µM | [6] 10.2 µM | [7] 14.4 µM | [8] 15 µM | [9] 35.2 µM | [11] 19.3 µM | [12] 13.7 µM | [13] 37.3 µM | [14] 29.3 µM | [17] 31.4 µM
inactive: [2] | [4] | [10] | [15] | [16]

C=CCc1ccc2c(c1)OCO2
not listed: [2] | [9] | [10] | [19]
inactive: all other assays above

[O-][Cl+]O
not listed: [10] | [18] | [19]
inactive: all other assays above

O=C(Oc1ccc(Br)cc1)N1CCN2CCC1CC2
not listed: [1] | [2] | [9] | [10]
inactive: all other assays above

Cc1ccc(N)c(N)c1
active: [3] 6.22 µM | [7] 7.53 µM | [8] 3.17 µM | [14] 4.08 µM
not listed: [1] | [2] | [9] | [10] | [19]
inactive: all other assays above

CC(C)(C)OOC(=O)c1ccccc1
not listed: [1] | [2] | [9] | [19]
inactive: all other assays above

CC(C)(C)C(O)(CCc1ccc(Cl)cc1)Cn1cncn1 (stereo not drawn)
not listed: [1] | [2] | [17]
inactive: all other assays above
